In PubChem BioAssay AID1159580 (chemical genetic matrix, 2015):
Where “and” joins values, the source holds several entries; their conditions need not be identical. Equal entries are not always repeated. About 2,000 (36%) of roughly 5,500 compounds were called active. Roughly 18% stayed inconclusive and do not appear here. Cut-off read from the data, not from the text of the source: active = normalized growth mostly below about 0.91 (no sharp cut-off); inconclusive = no clear call, values can overlap the other calls; inactive = mostly above about 0.92. The list shows a part of the results.

Experiment: chemical genetic growth profiling, strain panel (AID 1159580);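 note: tested at 20 µM; growth read once vehicle control cultures reached saturation at 30 °C; 1 = growth at the plate median or of vehicle wells; lower values mean less growth of the strain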
Settings: S. cerevisiae deletion strains, growth OD

Measured: normalized growth

CC1Cc2ccccc2N1NC(=O)c1ccc(Cl)c(S(N)(=O)=O)c1 (centres undefined)
inactive: locus YAL013W, strain DEP1, stronger effect = lower value 1.01 | locus YAL021C, strain ccr4, stronger effect = lower value 1 | locus YAL026C, strain drs2, stronger effect = lower value 1 | locus YAL030W, strain snc1, stronger effect = lower value 0.998 | locus YBL061C, strain skt5, stronger effect = lower value 0.999 | locus YBR009C, strain hhf1, stronger effect = lower value 0.996 | locus YBR021W, strain FUR4, stronger effect = lower value 1.01 | locus YBR023C, strain chs3, stronger effect = lower value 1 | locus YBR171W, strain sec66, stronger effect = lower value 0.997 | locus YBR229C, strain ROT2, stronger effect = lower value 1.01 | locus YBR231C, strain swc5, stronger effect = lower value 0.978 | locus YBR279W, strain paf1, stronger effect = lower value 1 | locus YCL011C, strain gbp2, stronger effect = lower value 1.01 | locus YCL016C, strain dcc1, stronger effect = lower value 0.996 | locus YCL029C, strain bik1, stronger effect = lower value 1.01 | locus YCL061C, strain MRC1, stronger effect = lower value 1.01 | locus YCL069W, strain vba3, stronger effect = lower value 0.991 | locus YCR088W, strain abp1, stronger effect = lower value 1.01 | locus YDL005C, strain med2, stronger effect = lower value 0.999 | locus YDL035C, strain GPR1, stronger effect = lower value 1.02 | locus YDL040C, strain nat1, stronger effect = lower value 0.997 | locus YDL074C, strain BRE1, stronger effect = lower value 1.02 | locus YDL101C, strain DUN1, stronger effect = lower value 1.01 | locus YDL134C, strain PPH21, stronger effect = lower value 1.03 | locus YDL185W, strain tfp1, stronger effect = lower value 0.989 | locus YDL192W, strain arf1, stronger effect = lower value 0.999 | locus YDR001C, strain nth1, stronger effect = lower value 1 | locus YDR069C, strain doa4, stronger effect = lower value 1 | locus YDR101C, strain arx1, stronger effect = lower value 1.02 | locus YDR137W, strain rgp1, stronger effect = lower value 1.01 | locus YDR159W, strain sac3, stronger effect = lower value 0.992 | locus YDR162C, strain NBP2, stronger effect = lower value 1.01 | locus YDR195W, strain ref2 0.979 | locus YDR297W, strain sur2, stronger effect = lower value 0.998 | locus YDR318W, strain mcm21, stronger effect = lower value 0.991 | locus YDR334W, strain swr1, stronger effect = lower value 1.01 | locus YDR335W, strain msn5, stronger effect = lower value 1 | locus YDR388W, stronger effect = lower value 1 | locus YDR392W, strain spt3, stronger effect = lower value 0.973 | locus YDR502C, strain sam2, stronger effect = lower value 1 | locus YEL003W, strain gim4, stronger effect = lower value 1 | locus YEL037C, strain rad23, stronger effect = lower value 1 | locus YEL061C, strain CIN8 (second series), stronger effect = lower value 0.999 | locus YEL061C, strain CIN8, stronger effect = lower value 1.01 | locus YER015W, strain faa2, stronger effect = lower value 1.01 | locus YER016W, strain bim1, stronger effect = lower value 0.995 | locus YER110C, stronger effect = lower value 0.996 | locus YER111C, strain swi4, stronger effect = lower value 1 | locus YER155C, strain BEM2 (second series), stronger effect = lower value 1.01 | locus YER155C, strain BEM2, stronger effect = lower value 1.01 | locus YER167W, strain BCK2, stronger effect = lower value 1.01 | locus YFR010W, strain ubp6, stronger effect = lower value 1 | locus YGL078C, strain dbp3, stronger effect = lower value 1 | locus YGL086W, strain mad1, stronger effect = lower value 1.01 | locus YGL167C, strain pmr1, stronger effect = lower value 1 | locus YGL173C, strain kem1, stronger effect = lower value 1.01 | locus YGL227W, strain vid30, stronger effect = lower value 0.999 | locus YGL240W, strain doc1, stronger effect = lower value 0.996 | locus YGL248W, strain PDE1, stronger effect = lower value 1.01 | locus YGL253W, strain hxk2, stronger effect = lower value 0.993 | locus YGR078C, strain PAC10, stronger effect = lower value 1.01 | locus YGR135W, strain pre9, stronger effect = lower value 0.972 | locus YGR229C, strain SMI1, stronger effect = lower value 1.02 | locus YGR252W, strain gcn5, stronger effect = lower value 0.938 | locus YHR013C, strain ard1, stronger effect = lower value 1.02 | locus YHR027C, strain rpn1, stronger effect = lower value 1.01 | locus YHR030C, strain SLT2, stronger effect = lower value 1 and 0.987 | locus YHR079C, strain IRE1 (second series), stronger effect = lower value 0.994 | locus YHR079C, strain IRE1, stronger effect = lower value 0.989 | locus YHR094C, strain hxt1, stronger effect = lower value 0.993 | locus YHR129C, strain ARP1, stronger effect = lower value 1.01 | locus YHR142W, strain chs7, stronger effect = lower value 0.994 | locus YHR200W, strain rpn10, stronger effect = lower value 1.01 | locus YIL066C, strain RNR3, stronger effect = lower value 1.02 | locus YIL073C, strain SPO22, stronger effect = lower value 0.991 | locus YIL125W, strain kgd1, stronger effect = lower value 0.995 | locus YIR030C, strain dcg1, stronger effect = lower value 1 | locus YJL092W, strain hpr5, stronger effect = lower value 0.994 | locus YJL095W, strain BCK1 (second series), stronger effect = lower value 1 | locus YJL095W, strain BCK1, stronger effect = lower value 1.01 and 0.979 | locus YJL115W, strain asf1, stronger effect = lower value 1 | locus YJL129C, strain trk1, stronger effect = lower value 0.989 | locus YJL134W, strain LCB3, stronger effect = lower value 1.01 | locus YJL154C, strain vps35, stronger effect = lower value 1 | locus YJL164C, strain tpk1, stronger effect = lower value 0.998 | locus YJL166W, strain qcr8, stronger effect = lower value 0.997 | locus YJL168C, strain set2, stronger effect = lower value 1 | locus YJL187C, strain SWE1 (second series), stronger effect = lower value 1.01 | locus YJL187C, strain SWE1, stronger effect = lower value 0.999
